# Laboratory results taken from the OligoGym collection.
# Molecular target: HERC3
# Assay: pooled miR-30 sensor sort-seq; sequence = guide strand
# Conditions: shRNA
# Further: reference of the scale not given here.
row,Sequence,sensor-assay potency score (higher = more potent)
1,ATAATATCTGAACAACACCATT,-1.67
2,TTATCTAGTACTTTGCTGGGGT,0.669
3,TACTTTGCCACCACACACCTTT,0.0362
4,TAGCTTTCTCGGCAGATCGTGA,-0.772
5,TTCAGCTTTTGTATTAACCTGG,0.299
6,TTTACATTGAGTAACTTCTTGT,-0.154
7,TTGTGCTCTACAAAACACGTGT,0.203
8,TACATTGAGTAACTTCTTGTAG,0.402
9,TTGAACTATATGCACACACATA,-1.08
10,TAACTTCTCAAATAACACCCTA,-0.57
11,TATCTGAACAACACCATTGATT,-0.697

# Molecular target: HES7
# Assay: as above
# Conditions: shRNA
row,Sequence,sensor-assay potency score (higher = more potent)
1,TTGGGCGCCCCGTCTTGTCTGT,-1.06
2,TCCGCTTTCTCCAGCTTCGGGT,-1.29
3,TTCGCTCCCTCAAGTAGCCCAC,-0.598
4,TTCCGGAGGTTCTGGTCCCGGG,-1.41
5,AGCGGCTTGAGCATCTTGGGGC,-0.755
6,AACCGGACAAGTAGCAGCTGGC,-1.06
7,AAGCGAAGCAGGCACTCGCGGA,-1.48
8,AAACCGGACAAGTAGCAGCTGG,-0.705
9,TTTGGGGCGCAGATAGCCGTGC,-0.737
10,ATATAGACCACATCTCACCCGC,-0.0228
11,TTTCTCCAGCTTCGGGTTCCGG,-1.22
12,TATCTCCGCTTTCTCCAGCTTC,-1.2
